Experimental findings from PubChem BioAssay (NCATS) are described below.

The structures appear in SMILES notation. Results filed as inconclusive are left out. Entries that show only a call come without a potency. Activity calls are given as the source filed them. The call rests on the fitted dose curve; in most records, active means well fitted cell-killing curve with a large enough effect; inconclusive means small, poorly fitted or top-dose-only effect, or effect the other way; inactive means no such curve, though single readings can be large or run the other way.
Potency means the concentration at half of the fitted maximal effect.

The nature of the test: Viability qHTS for spleen associated tyrosine kinase inhibitor (SYKi) naive MV4-11 cells (AID 1963823). Further: nearly all actives have a fitted effect of over 40% in size. As to conditions: MV4-11 AML viability, CellTiter-Glo luminescence, 72 h; series mostly up to 45 µM. An outline of the steps:
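Seeding of 500 SYKi-naive MV4-11 cells per well onto pre-dispensed compounds preceded a 72 hr incubation at 37 C. Luminescent CellTiter-Glo signal, read after 10 min at room temperature, reflected viable cells.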
For orientation: qHTS replaces the single test concentration by a dilution series.
On to `CC(=O)O[C@H]1[C@@]2(O)C[C@H](C)[C@H](OC(=O)c3ccccc3)[C@@H]2[C@@H](OC(=O)CO)[C@]2(OC(C)=O)C[C@H]3C(=O)C(C)(C)C[C@@H]3[C@@]1(C)[C@H]2OC(C)=O`, for which the Potency result is “inactive”.

For `O=C(O[C@H]1[C@H](Oc2ccc(O)cc2CO)O[C@H](CO)[C@@H](O)[C@@H]1O)c1ccccc1`, the Potency result is “inactive”. Regarding `CC(=O)/C=C/C1C(C)CC(O[C@@H]2O[C@H](CO)[C@@H](O)[C@H](O)[C@H]2O)CC1(C)C` (stereo not given in full), the Potency entry is “inactive”. For `CC(CO[C@@H]1O[C@H](COC(=O)/C=C/c2ccc(O)c(O)c2)[C@@H](O)[C@H](O)[C@H]1O)C1(O)COC(=O)C1` (stereo not given in full), the Potency entry was “inactive”.

Regarding `CC(=O)OC(CSC1CCC(=O)OC(C)CCC(=O)C1)C(=O)O` (stereo not given), the Potency entry was “inactive”. For `O=C(c1cc2c(cc1F)OC(c1ccc(F)cc1)(c1ccc(Cl)cc1Cl)O2)N1CCOCC1` (stereo not given) the value was “inactive”; for `C=CC1C(OC2OC(CO)C(O)C(O)C2O)OC=C(C(=O)OC)C1CC1CC(=O)CC(CCc2ccc(O)cc2)O1` (stereo not given), “inactive”; for `COc1ccc(C2(O)c3ccccc3NC(=O)C2O)cc1` (stereo not given), “inactive”.

For the compound `C[C@H]1C[C@H]2[C@@H]3CCC4=CC(=O)C=C[C@]4(C)[C@@]3(F)[C@@H](O)C[C@]2(C)[C@@]1(O)C(=O)COP(=O)(O)O`, the Potency entry is “inactive”.

With `CC(=O)O[C@H]1CC(C)(C)CC2[C@@]13[C@H](O)C[C@]1(C)[C@@]2(CCC2[C@@]4(C)CC[C@H](O[C@@H]5OC[C@H](O[C@@H]6O[C@H](CO)[C@@H](O)[C@H](O)[C@H]6O[C@@H]6OC[C@@H](O)[C@H](O)[C@H]6O)[C@H](O)[C@H]5O[C@@H]5O[C@H](CO)[C@@H](O)[C@H](O)[C@H]5O)C(C)(C)C4CC[C@]21C)O[C@@H]3O` (stereo not given in full), the Potency is 0.873 µM (active).

For the compound `Cc1ccccc1-c1cc(N2CCN(C)CC2)ncc1N(C)C(=O)C(C)(C)c1cc(C(F)(F)F)cc(C(F)(F)F)c1`, the Potency entry was “inactive”. Take `Cc1c(C2=CCN(C(=O)N(C)C(C)C)CC2)nnn1-c1cccnc1F`: the Potency result was “inactive”.

As to `O=C(NCC(=O)N1CCCC1)Nc1ccc2ccccc2c1`, the Potency was 5.8 µM (active). In the case of `COc1ccc(NC(=O)C2C[C@H](C)CC[C@H]2C(C)C)cc1` (stereo not given in full), the Potency result was “inactive”. As to `CC1=CC(=O)CC(C)(C)C1/C=C/C(C)O[C@@H]1O[C@H](CO)[C@@H](O)[C@H](O)[C@H]1O[C@@H]1OC[C@](O)(CO)[C@H]1O` (stereo not given in full), the Potency entry is “inactive”. With `CCCC(=O)O[C@@H]1[C@@H]2[C@@H](OC(C)=O)[C@]3(C)C(=O)[C@H]4[C@@H](OC(C)=O)C(C)(C)C[C@H]4[C@]3(C)C(=O)[C@@]2(OC(C)=O)C[C@@H]1C`, the Potency result was “inactive”. Regarding `COc1cc2nc(N3CCN(C(=O)COc4c(OC)cccc4C(C)C)CC3)nc(N)c2cc1OC`, the Potency was 20.6 µM (active). Take `CC(C)(O)C1CCC(C)(C2CCC3(C)C4CCC5C(C)(C(=O)OC6OC(CO)C(O)C(O)C6O)C(O)CC(O)C56CC46CCC23C)O1` (stereo not given): the Potency entry is “inactive”. As to `CC(O)/C=C/C1OC(=O)CC1Nc1ccc(C(=O)O)cc1` (stereo not given), the Potency result is “inactive”. As for `C=CC1C(OC2OC(CO)C(O)C(O)C2O)OC=C2C(=O)N3C(C(=O)O)Cc4c([nH]c5ccccc45)C3CC21` (stereo not given), the Potency result is “inactive”. For `CC(NC(=O)CC(=O)O)c1nc2ccccc2c(=O)[nH]1` (stereo not given) the value was “inactive”; for `C/C=C(\C)C(=O)OC1C(C)C2(O)C(C=C(CO)CC3(O)C(=O)C(C)=CC32)C2C(C)(C)C12OC(=O)C(C)C` (stereo not given), 0.02 µM (active).

In the case of `Cc1cc(-c2nc(-c3ccc(OC(F)(F)F)cc3)no2)nn1Cc1ccnc(N2CCN(C3CC3)CC2)c1`, the Potency result is “inactive”. Consider `CCOC(=O)c1ccc(OCCC2CCN(c3ccc(C)nn3)CC2)cc1`, for which the Potency entry is “inactive”.

For `COC(=O)C(CC1(O)c2ccccc2N2C(=O)C(C)(C)N(O)C21)n1cnc2ccccc2c1=O` (stereo not given), the Potency entry was “inactive”.

`CC1=CCC[C@@H]2[C@@](C)(CCc3ccoc3)[C@H](C(=O)O)CC[C@@]12C`: the Potency was 2.86 µM (active).

Take `C=C1C(=O)O[C@@H]2/C=C(/C)[C@@H](OC(C)=O)C/C=C(\C)C[C@@H](OC(=O)/C(=C/CO)CO)[C@@H]12`: the Potency was 3.99 µM (active).

For `C=C(C)[C@@H]1CC[C@]2(C)CC[C@]3(C)C(CCC4[C@@]5(C)CC[C@H](O)C(C)(C)C5CC[C@]43C)C12` (stereo not given in full), the Potency result was “inactive”. For `COC1C(O)C(OC2CCC3(C)C(CCC45CCC6C7(COC(=O)C7)OC4(O)C6(C)CCC35)C2)OC(C)C1OC1OC(CO)C(OC2OC(CO)C(O)C(O)C2O)C(O)C1O` (stereo not given) the value was 3.9 µM (active); for `CCOc1nc(NC(=O)Cc2cc(OC)ccc2OC)cc(N)c1C#N`, “inactive”.
